# Not all results are given here.
# aSyn 5UTR act – Activators working through SNCA 5'UTR binding (MLPCN) | activity score, % (tested at 7.5 µM), hits read low | AID 1814 | alpha-synuclein 5'UTR reporter, activators screen | hit rate 7.1% among 300,000; in the data active = activity score below about -60%
# A number is an active result; n = inactive.
SMILES,aSyn 5UTR act
CC1CCCCN1C(=O)CSc1ccc(-c2ccc(F)cc2)nn1 (stereo not given),-76.4
CC(/C=N/NC(=O)c1ccc2nc(C)[nH]c2c1)=C\c1ccccc1,-67.4
Cc1cccc(-n2cc(-c3ccc([N+](=O)[O-])cc3)[nH]c2=S)c1,-80.2
c1ccc(OCc2nc(-c3ccncc3)no2)cc1,-81.8
CCOc1ccccc1C1C2=C(COC2=O)Nc2cc3c(cc21)OCO3 (stereo not given),n
CC(=O)N1CCN(c2ccc(NC(=O)c3ccco3)cc2)CC1,-82.9
COC(=O)c1sc(-c2ccc(C(C)(C)C)cc2)cc1NC(=O)c1ccccc1C(=O)O,-67
O=C(Nc1ccc(Cc2ccncc2)cc1)c1ccco1,-74.6
Cc1c(C(=O)O)cccc1-c1ccc(C=O)o1,-80.4
Cc1ccc(C=Nc2ccccc2C(N)=O)cc1,-109
CC1(c2ccccc2)CC(c2ccccc2)=Nc2ccccc2N1 (stereo not given),-104.1
COc1ccc(OC)c(NC(=O)c2nc3ccccc3s2)c1,-168.0
COC(=O)c1c(NC(=O)CCl)sc(C(=O)N2CCOCC2)c1C,-83
CC1(C)CC(/C=C/c2ccccc2)=Nc2ccccc2N1,-154.5
C/C(=N\NC(=O)C1=NNC(=O)C1C)c1cccs1 (stereo not given),-81
Cc1cc(N2CCOCC2)nc(SCC(=O)c2ccccc2)n1,-93.6
Cc1nc(-c2ccc(Cl)cc2)sc1C(=O)O,-101.2
CC(C)n1cnc2cc(NC(=O)c3ccco3)ccc21,-71.2
O=C(Nc1ccc(C(=O)N2CCCC2)cc1)c1ccccc1F,-65.4
O=C(/C=C/c1ccccc1)Nc1ccc(N2CCCCC2)cc1,-196
Cc1nc(NC(=O)c2ccccc2)sc1-c1csc(Nc2cccc(F)c2)n1,-81
O=C(Nc1nccs1)c1sc2ccccc2c1Cl,n
CC1CCC(NC(=O)CNC(=O)c2cccs2)CC1 (stereo not given),-88.4
O=C(O)CCSc1nnc(-c2ccc3c(c2)OCO3)o1,n
Cc1cc(O)c(C(=O)/C=C/c2ccc(Cl)cc2)c(=O)o1,-172.2
SMILES,aSyn 5UTR act
O=C(c1ccco1)N1CCN(Cc2ccc(F)cc2Cl)CC1,-157.6
COc1ccc(-n2cccc2/C=C2/NC(=O)N(c3cccc(Cl)c3)C2=O)cc1,-143
Cc1c(OCC(=O)C(C)(C)C)ccc2c3c(c(=O)oc12)CCCC3,-97
O=Cc1c(-c2ccc(Cl)cc2)oc2ccc(O)cc12,-118.2
Cc1ccc(NC(=O)CCC(=O)c2cccs2)c(Br)c1,-79
CC(C)OC(=O)c1cccc(NC(=O)c2ccccc2)c1,-132.2
Cc1noc(C)c1C(=O)Nc1nc2ccc(Cl)cc2s1,-82
CCc1ccccc1NC(=S)N1N=CCC1c1ccccc1 (stereo not given),-71
CCOc1ccc(/C=C2/Sc3ccc(C(=O)N4CCN(C(=O)c5ccco5)CC4)cc3N(C)C2=O)cc1OC,n
CCCC(=O)Nc1ccc(-c2nc3ncccc3o2)cc1,-181.2
CSc1ccccc1OCc1cc(C(=O)N2CCN(c3ccccc3)CC2C)no1 (stereo not given),-107.8
S=C(Nc1ccc2[nH]ccc2c1)NC1CCCCC1,-104.9
Cc1ccc(C(=O)NCCCc2ccccc2)c(Cl)c1,-100
COc1cnc(-c2ccccn2)nc1N(C)C,n
CCN(CC)c1ccc(/C=N/NC(=O)c2c(Cl)cnn2C)c(O)c1,n
CCCc1ccc2oc(C(=O)N3CCC[C@H]3CO)c(C)c2c1,-199.8
Cc1ccc(NC(=O)N2CCc3ccccc3C2)cc1C,-152
c1ccn2c(SCc3cn4ccsc4n3)nnc2c1,-166
Clc1ccc2[nH]c3c(NCCCN4CCOCC4)ncnc3c2c1,-62
CCOc1ccc(/C=N/Nc2cc(C)nc(N3CCOCC3)n2)cc1,-105
COc1ccc(-c2nc(SC)n(S(=O)(=O)c3ccccc3)n2)cc1,-120.4
CN(C)c1cccc(/C=C(\C#N)c2ccccc2)c1,-154.5
COc1cccc(CNC(=O)Cc2ccc(NC(=O)C3=C(C)OCCS3)cc2)c1,-79.6
Cc1ccc(NC(=O)NCCCc2ccccc2)cc1,-90.0
NNc1ccc(Cl)c(C(=O)O)c1,-180
SMILES,aSyn 5UTR act
COc1ccc(C2CC(c3ccccc3)=NN2C(=O)COC(=O)c2cccnc2)cc1 (stereo not given),-61.9
CC(=O)c1ccc(N2CCN(C(=O)c3ccco3)CC2)c(F)c1,-97.5
O=C(Nc1nc2ccc(Cl)cc2s1)[C@@H]1CCCN1C(=O)c1cccs1,-92
CCCC(=O)NC(c1ccccc1Cl)c1ccc2cccnc2c1O (stereo not given),n
O=C(O)c1cccc(N/N=C/c2cc(Br)cc(Br)c2O)c1,-232
Cc1ccc(NC(=O)COC(=O)COc2ccc(Cl)cc2C)c([N+](=O)[O-])c1,-65
O=C(Nc1nc(=O)c2ccccc2s1)c1ccc(F)cc1,-264.2
COc1ccc(O)c(/C=N/NC(=S)Nc2cccc(S(=O)(=O)N(C)C)c2)c1,n
Oc1cccc(C(Nc2nccs2)c2ccc3cccnc3c2O)c1 (stereo not given),n
COc1cc(C2c3cc4c(cc3C(OC3OC5COC(c6cccs6)OC5C(O)C3O)C3COC(=O)C23)OCO4)cc(OC)c1O (stereo not given),n
Oc1ccc(Br)cc1C=Nc1ccc2c3c(cccc13)CC2,-68.5
CCc1ccc(Nc2ncc3c(n2)CC(C)CC3=O)cc1 (stereo not given),-135
Cc1cc(N=NC(=O)c2ccccc2O)c2ccccc2c1O,-123.3
CCCCOc1ccc(C(=S)N2CCC(C(N)=O)CC2)cc1,-85.9
CCc1ccc2nc(N3CCN(C(=O)C(C)(C)C)CC3)sc2c1,-98
O=C(N/N=C/c1cn(Cc2ccccc2)c2ccccc12)c1cc(O)cc(O)c1,n
Nc1nc(-c2ccccc2)cn1/N=C/c1ccccc1,-138.0
CC(=O)c1ccc(NC(=O)Nc2ccc(Cl)cc2)cc1,-193
COc1cccc(C=Nc2ccccc2C(=O)Nc2ccccc2)c1O,-71
CSc1nn(-c2ccc(C(=O)OCC(=O)NC(=O)NC(C)C)cc2)c(=S)s1,-69
COc1c(C)cccc1C(=O)Nc1ccc(CN2CCCCC2)cc1,-101.0
N#Cc1c(N2CCCC(O)C2)nc(N)c2c(N)nc3c(c12)CC(=O)N3C12CC3CC(CC(C3)C1)C2 (stereo not given),-232.4
CN(C)CCCn1cnc2c(c1=N)C(c1ccccc1)c1ccc3ccccc3c1O2 (stereo not given),n
Cc1ccc2nc(NC(=O)c3ccccn3)sc2c1,n
C#CCOc1ccc(C2C3=C(COC3=O)Nc3cc4c(cc32)OCO4)cc1OC (stereo not given),n
SMILES,aSyn 5UTR act
O=C(Nc1ccc(NC(=O)C2CC2)cc1)c1ccco1,-92.4
CCOc1ccc2nc(SCC)[nH]c2c1,-118
CCOc1ccc(OCc2ccc(C(=O)N3CCOCC3)cc2)cc1,-91
CC1(C)CC(=O)C(C=Nc2ccc3c(c2)OCO3)=C(O)C1,-70.9
C=CCNC(=O)c1nc2ccccc2s1,-161.2
COc1ccc(NC(=O)CCC(=O)Nc2ccc3nc(N4CCOCC4)cc(C)c3c2)c(OC)c1,-94
COc1ccc(C)cc1N(C(=O)COc1cccc(F)c1)c1nc2ccccc2s1,-110
COc1ccc(C2=C/C(=C\c3ccccc3OC(C)=O)C(=O)O2)cc1,-79
O=C(CCSc1nc2ccccc2s1)N/N=C/c1c(O)ccc2ccccc12,n
COC(=O)N/N=C\c1ccc(OC/C=C/c2ccccc2)cc1,-95
Cc1ccc(N=Cc2c(O)[nH]c3ccccc23)c([N+](=O)[O-])c1,-169
O=c1nc(/C=C/c2ccc(O)c(O)c2)oc2ccccc12,-159
CN(C)c1ccc(NC(=O)CCn2c(=S)oc3ccccc32)cc1,-100
O=Cc1cccc(OCc2cccc3ccccc23)c1,-117.1
COc1ccc(-c2cn3ccc4ccccc4c3n2)cc1,-103
Cc1cccc(/N=C/c2c(O)[nH]c3ccccc23)n1,-210.9
